Measured values reported in PubChem BioAssay (NCATS).
Inconclusive results are not listed. Unmarked numbers belong to inactive results. Calls of active or inactive are those of the source. Calls come from the whole dose curve; as a rule, active = well fitted cell-killing curve with a large enough effect; inconclusive = small, poorly fitted or top-dose-only effect, or effect the other way; inactive = flat fitted curve, though single readings scatter.

system: HeLa; assay: Primary qHTS to identify gynecologic anti-cancer compounds using libraries of approved drugs and bioactive compounds (AID 1345084); conditions: Gynecologic cancer cell panel viability, ATPlite luminescence, 48 h; series mostly up to 57.5 µM; activity change, negative = cytotoxicity: at the top concentration; note: nearly all actives have a fitted effect of over 55% in size
In short: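 Cytotoxicity screen measuring ATP content by luciferase luminescence. Each compound is applied at five concentrations for 48 h at 37 C with 5% CO2.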
% is set by controls: 0 for no effect and ±100 for the full control effect.

SMILES	activity change, negative = cytotoxicity	Potency
COc1c(OC2OC(CO)C(O)C(O)C2O)ccc(O)c1C(=O)OCc1ccccc1O[C@@H]1O[C@H](CO)[C@@H](O)[C@H](O)[C@H]1O (stereo not given in full)	-1.15% [at 25.3 µM]	
CC1CCC2(C(=O)OC3OC(CO)C(O)C(O)C3O)CCC3(C)C(=CCC4C5(C)CC(O)C(O)C(C)(C(=O)O)C5CCC43C)C2C1(C)O (stereo not given)	-2.43% [at 25.3 µM]	
CC(=O)O[C@@H]1[C@H]2[C@@H](OC(=O)c3ccccc3)[C@@H](C)C[C@]2(O)[C@H](OC(C)=O)[C@@]2(C)[C@@H]3CC(C)(C)C(=O)[C@]3(OC(C)=O)C[C@@]12C	-1.24% [at 25.3 µM]	
Cc1[nH]cnc1C1CCN(c2nc3cccc4c3n2CCC4=O)CC1	8.49%	
CN1CC[C@@H](NC(=O)Nc2ccc(C#N)cc2)C[C@@H]1c1nc2ccccc2[nH]1	17.3%	
CC1=C2C(=O)O[C@@H](c3ccoc3)[C@]2(C)CCC1		inactive
COc1ncc(-c2ccc3c(Nc4cc(Oc5cc(F)cc(F)c5)cc(C(=O)O)c4)c(S(=O)(=O)NC4CC4)cnc3c2)c(OC)n1	7.23%	
C=C1CCC(OC(C)=O)C2(C)CC3(O)OC(=O)C(C)=C3CC12 (stereo not given)	8.95%	
C=C1CC[C@H]2[C@@](C)(CCC[C@@]2(C)C(=O)O)[C@@H]1CCC(C)CCO (stereo not given in full)	0% [at 38.5 µM]	
CC1CCC2(C(=O)OC3OC(CO)C(O)C(O)C3O)CCC3(C(=O)O)C(=CCC4C5(C)CCC(OC6OC(C)C(O)C(O)C6O)C(C)(C)C5CCC43C)C2C1C (stereo not given)	2.44% [at 25.3 µM]	
CCC(C)/C=C(C)/C=C/C1=CC2=C(Cl)C(=O)C(C)(OC(C)=O)C(=O)C2=CN1C1CCCCN(C(CCC(N)=O)C(=O)O)C1=O (stereo not given)	7.78% [at 25.3 µM]	
CC(c1c[nH]c2ccccc12)C(O)C(=O)O (stereo not given)	-2.36%	
CC(C)C(=O)c1cn(CC(=O)COc2ccc(Oc3ccccc3)cc2)c2ccc(C(=O)O)cc12	7.91%	
CC1=C(C)C(=O)OC(C(C)(O)C2CCC3C4CC=C5CC(OC6OC(COC7OC(CO)C(O)C(O)C7O)C(O)C(O)C6O)CC(O)C5(C)C4CCC32C)C1 (stereo not given)	26.5% [at 25.3 µM]	
CC(=O)OC[C@@]12[C@H](O)C[C@]3(C)C(=CCC4[C@@]5(C)CC[C@H](O[C@@H]6O[C@H](C(=O)O)[C@@H](O[C@@H]7O[C@H](CO)[C@@H](O)[C@H](O)[C@H]7O)[C@H](O)[C@H]6O[C@@H]6O[C@H](CO)[C@@H](O)[C@H](O)[C@H]6O)[C@](C)(CO)C5CC[C@]43C)[C@@H]1CC(C)(C)[C@@H](OC(C)=O)[C@@H]2O (stereo not given in full)	2.68% [at 11.6 µM]	
CC12CCC3c4ccc(O)cc4CCC3C1CCC2OC1OC(C(=O)O)C(O)C(O)C1O (stereo not given)	14.9%	
COc1ccccc1-n1c(SCC(=O)Nc2nc3ccc(C)cc3s2)nc2c(c1=O)SCC2	7.14% [at 25.3 µM]	
CC1(C)CC[C@]2(C(=O)O[C@@H]3O[C@H](CO)[C@@H](O)[C@H](O)[C@H]3O)CC[C@]3(C)C(=CCC4[C@@]5(C)C[C@@H](O)[C@H](O)[C@@](C)(CO)C5CC[C@]43C)C2C1 (stereo not given in full)	-2.17% [at 25.3 µM]	
C=CC1(C)C=C2C(=O)CC3C(C)(C)CCCC3(C(=O)O)C2(O)CC1 (stereo not given)	0.413% [at 38.5 µM]	
O=C(O)c1n[nH]c2c1C[C@H]1C[C@@H]21	6.96%	

SMILES	activity change, negative = cytotoxicity	Potency
COC(=O)C1=COC(O[C@@H]2O[C@H](CO)[C@@H](O)[C@H](O)[C@H]2O)/C(=C\COC(=O)c2ccc(OC3OC(CO)C(O)C(O)C3O)c(OC)c2)C1CC(=O)OCCc1ccc(O)cc1 (stereo not given in full)	2.44% [at 11.6 µM]	
CC(=O)OC[C@@]12[C@@H](OC(C)=O)C[C@@H](C)[C@](C)([C@@H]3C[C@H]4C=CO[C@H]4O3)[C@H]1CCC[C@]21CO1	6.14% [at 25.3 µM]	
C=CC1(C)CC(OC(=O)C(=C)C(O)COC(C)=O)C(C(=C)C(=O)OC)C(O)C1C(=C)CO (stereo not given)	7.53% [at 25.3 µM]	
CC(=C/C(=O)O)/C=C/[C@]1(O)[C@@]2(C)CO[C@]1(C)C[C@H](O[C@@H]1O[C@H](CO)[C@@H](O)[C@H](O)[C@H]1O)C2	1.45% [at 25.3 µM]	
CC1CCC2(C)C(CC(O)C(O)C23CO3)C1(C)CCC1=CC(=O)OC1O (stereo not given)	-1.86% [at 38.5 µM]	
CC1CCC2(NC1)OC1C(=O)C3C4CCC5CC(O[C@@H]6O[C@H](CO)[C@@H](O)[C@H](O)[C@H]6O[C@@H]6O[C@@H](C)[C@H](O)[C@@H](O)[C@H]6O)CCC5(C)C4CCC3(C)C1C2C (stereo not given in full)	12.9% [at 25.3 µM]	
Cc1nn(C)c(COc2ccc(N3CCN(S(=O)(=O)N(C)C)CC3)cc2)c1-c1cccc2c(CCCOc3cccc4ccccc34)c(C(=O)O)n(CCN3CCOCC3)c12	19%	
C=C(C)[C@@H](C)[C@H]1O[C@]23C[C@]4(CO2)C(CCC2[C@@]5(C)CC[C@H](O[C@@H]6OC[C@H](O)[C@H](O[C@@H]7O[C@H](CO)[C@@H](O)[C@H](O)[C@H]7O)[C@H]6O[C@@H]6O[C@@H](CO)[C@H](O)[C@H]6O)C(C)(C)C5CC[C@]24C)C3[C@@](C)(O)[C@@H]1OC(C)=O (stereo not given in full)	-18.1% [at 11.6 µM]	
CCCCN(CCCC)C(=O)CN1C[C@H](c2ccc3c(c2)OCO3)[C@@H](C(=O)O)[C@@H]1c1ccc(OC)cc1	-4.51%	
COc1c(C)c(OCC=C(C)C)cc2c1C(=O)NC2=O	2.31%	
COC(=O)C1=CO[C@@H](O[C@@H]2O[C@H](CO)[C@@H](O)[C@H](O)[C@H]2O)[C@@H]2[C@@H](C(=O)OC)[C@@H](O)C(O)[C@H]12 (stereo not given in full)	0.755% [at 25.3 µM]	
C=C(C(=O)O)C1CCC(C)C2CCC(=O)OC2(C)C1 (stereo not given)	18.8%	
COc1cc(/C=C/C(=O)O[C@H]2[C@H](OC(=O)/C=C/c3cc(OC)c(O)c(OC)c3)O[C@H](CO[C@@H]3O[C@H](CO)[C@@H](O)[C@H](O)[C@H]3O)[C@@H](O)[C@@H]2O)ccc1O	6.75% [at 25.3 µM]	
COc1c(C)c2c(c(O)c1C/C=C(\C)CC/C=C(\C)CCC(=O)O)C(=O)OC2	9.74% [at 38.5 µM]	
C=C1[C@H]2CC[C@]3(O)[C@@](CC[C@@H]4[C@](C)(C(=O)O)CCC[C@]43C)(C2)[C@H]1OC(=O)/C(C)=C\C	5.12% [at 25.3 µM]	
CC(=O)O[C@H]1[C@H](Oc2ccccc2COC(=O)C2(O)C=CCCC2=O)O[C@H](CO)[C@@H](O)[C@@H]1O (stereo not given in full)	5.57% [at 25.3 µM]	
OCC1=CC[C@@H]2C=CO[C@@H](O[C@@H]3O[C@H](CO)[C@@H](O)[C@H](O)[C@H]3O)[C@H]12	4.16% [at 38.5 µM]	
CC[C@H]1OC(=O)C[C@@H](O)[C@H](C)[C@@H](O[C@@H]2O[C@H](C)[C@@H](O)[C@H](N(C)C)[C@H]2O)[C@@H](CCN2C[C@H](C)C[C@H](C)C2)C[C@@H](C)C(=O)/C=C/C(C)=C/[C@@H]1CO[C@@H]1O[C@H](C)[C@@H](O)[C@@H](OC)[C@H]1OC	0.588%	
COc1cc(C2Oc3c(OC)cc(/C=C/C(=O)OC[C@H]4O[C@@H](OC(C)(C)C(=O)O)[C@H](O)[C@@H](O)[C@@H]4O)cc3C2CO)ccc1O (stereo not given in full)	4.79% [at 25.3 µM]	
CC(=O)OCCC(C)CCC1C(C)(O)CCC2C(C)(C)CCCC21C (stereo not given)	4.15% [at 38.5 µM]	
